Experimental data from ChEMBL document CHEMBL4296183, “CO-ADD screening of NIH NCI Natural Product Set III” (2020).
For some assays here: Results with a measured potency or affinity are listed apart.

What was measured:
Staphylococcus aureus = assay: Antibacterial activity against Staphylococcus aureus MRSA ATCC 43300 (CO-ADD:GP_020); MIC in CAMBH media using NBS plates, by Resazurin F(560/590); type: functional; details: Concentration 20 uM, ASSAY_TEST Inhibition of Bacterial Growth, detection method Resazurin, Fluorescence (ex560/em590), MEDIA CAMHB, plate type 384well, CORNING #3640, time 18 hr
Acinetobacter baumannii = assay: Antibacterial activity against Acinetobacter baumannii ATCC 19606 (CO-ADD:GN_034); MIC in CAMBH media using NBS plates, by Resazurin F(560/590); type: functional; details: Concentration 20 uM, ASSAY_TEST Inhibition of Bacterial Growth, detection method Resazurin, Fluorescence (ex560/em590), MEDIA CAMHB, plate type 384well, CORNING #3640, time 18 hr
Escherichia coli = assay: Antibacterial activity against Escherichia coli ATCC 25922 (CO-ADD:GN_001); MIC in CAMBH media using NBS plates, by Resazurin F(560/590); type: functional; details: Concentration 20 uM, ASSAY_TEST Inhibition of Bacterial Growth, detection method Resazurin, Fluorescence (ex560/em590), MEDIA CAMHB, plate type 384well, CORNING #3640, time 18 hr
Klebsiella pneumoniae = details: Concentration 20 uM; ASSAY_TEST Inhibition of Bacterial Growth; detection method Absorption (OD600); MEDIA CAMHB; plate type 384well; NBS; CORNING #3640; time 18 hr
Candida albicans = details: 20 µM
Cryptococcus neoformans = details: Concentration 20 uM; ASSAY_TEST Inhibition of Fungal Growth; detection method Resazurin; Absorption (OD600-OD570); plate type 384well; NBS; CORNING #3640

SMILES	Inhibition (Staphylococcus aureus) [%]	Inhibition (Acinetobacter baumannii) [%]	Inhibition (Escherichia coli) [%]	Inhibition (Klebsiella pneumoniae) [%]	Inhibition (Candida albicans) [%]	Inhibition (Cryptococcus neoformans) [%]
COc1ccc(C2CC(=O)c3c(O)cc(OC4OC(CO)C(O)C(O)C4OC4OC(C)C(O)C(O)C4O)cc3O2)cc1O (centres undefined)	15.96	-4.03	5.81	1.79	-1.53	-13
CC1(C)CC23C4COC(=O)C2CCC1C3CC4=O (centres undefined)	5.56	-5.6	-0.76	-5.19	0.59	-8.62
CC[C@]1(O)C[C@H]2CN(CCc3c([nH]c4ccccc34)[C@@](C(=O)OC)(c3cc4c(cc3OC)N(C=O)[C@H]3[C@@](O)(C(=O)OC)[C@H](OC(C)=O)[C@]5(CC)C=CCN6CC[C@]43[C@@H]65)C2)C1.O=S(=O)(O)O [VINCRISTINE SULFATE]	-14.43	-6.71	2.79	1.69	-0.39	-1.83
COC1/C=C\C=C(/C)C(=O)NC2=CC(=O)C(N)=C(CC(C)CC(OC)C(O)C(C)/C=C(\C)C1OC(N)=O)C2=O (centres undefined)	2.59	-32.33	-4.57	4.53	-0.48	-11.91
COc1cc2c(c(OC)c1OC)-c1ccc(OC)c(=O)cc1[C@@H](NC(C)=O)CC2 [COLCHICINE]	-2.4	-6.56	3.55	3.13	-0.28	-9.86
O=c1oc2cc(O)ccc2c2oc3cc(O)ccc3c12 [COUMESTROL]	0.36	-8.94	2.17	-3.39	2.68	17.46
O=C1c2cc(O)c(O)cc2O[C@H](c2ccc(O)c(O)c2)[C@H]1O	16.46	-11.64	7.15	6.5	-0.56	-13.12
C=C1C(=O)O[C@@H]2[C@H]3O[C@]3(C)CC/C=C(\C)CC[C@@H]12	-12.66	3.45	5.09	3.51		-8.82
Cc1cc2nc3[nH]c(=O)[nH]c(=O)c3nc2cc1C [LUMICHROME]	0.69	-0.84	3.58	12.48	0.84	-5.45
COC(=O)C1C(O)CCC2CN3CCc4c([nH]c5ccccc45)C3CC21 (centres undefined)	7.76	-5.08	5.27	13.74	1.54	-9.85
COc1c2c(cc3c1[C@@H]1Oc4c(ccc(O)c4CC=C(C)C)[C@@H]1CO3)OC(C)(C)C=C2	-1.33	-12.04	1.21	-0.46	5.57	-11.6
CC1=C2[C@H]3OC(=O)[C@@H](C)[C@@H]3CC[C@@]2(C)C=C/C1=N\O	19.54	-5.16	3.05	6.63	-0.24	-9.56
COc1ccc2c(c1)O[C@H]1c3ccc(O)cc3OC[C@@H]21	7.33	-10.59	8.35	-2.42	12.9	-18.12
COc1cc(/C=C/C(=O)CC(=O)/C=C/c2ccc(O)c(OC)c2)ccc1O [CURCUMIN]	13.57	-16.03	0.88	14.8	-4.9	-10.45
CC(C)c1ccc2c(c1)CC[C@H]1[C@](C)(C(=O)O)CCC[C@]21C [DEHYDROABIETIC ACID]	11.51	-10.79	7.61	-3.77	14	-14.06
COC(=O)[C@]1(C)CCC[C@]2(C)C3=CC(=O)[C@@]4(C(C)C)O[C@H]4[C@]3(O)CC[C@@H]12	16.23	-9.2	10.18	-2.04	3.2	-11.73
COc1c(O)cc2oc3cc(O)c(CC=C(C)C)c(O)c3c(=O)c2c1CC=C(C)C [MANGOSTIN]	-10.76	-19.44	-3.06	-4.57	-6.96	-8.44
C=C1C(=O)OC2CC1C(O)C/C(C)=C/CC/C(C)=C/C(O)CC2C (centres undefined)	8.79	-8.51	8	4.77	2.83	-14.61
CC1CC(O)C2C3(C)CCCC2(COC3=O)C12CCC1(CCOC1=O)O2 (centres undefined)	0.12	-5.16	2.41	8.95	-0.89	-8.53
CCCCCCCCCCCCCCCCCCOCC(O)CO (centres undefined) [BATILOL]	16.14	-8.86	0.06	2.79	-1.81	0.87
CCC1OC(=O)C(C)C(OC2CC(C)(O)C(O)C(C)O2)C(C)C(O)C(C)(O)CC(C)C(=O)C(C)C(O)C1C (centres undefined)	-9.59	-2.14	7.74	3.36	1.65	-12.63
O=C(O)CCCCCCC[C@@H](O)[C@@H](O)CCCCCCO	20.06	-9.87	9.65	0.28	1.24	-6.7
CCCCCC[C@H]([C@H](C)O)n1cnc2c(N)ncnc21.Cl	18.32	-17.98	7.31	-3.55	-0.37	-9.44
CCCCCCCCCCCCCCCC(=O)O[C@@H]1[C@@H](C)[C@@]2(O)[C@@H](C=C(CO)C[C@]3(O)C(=O)C(C)=C[C@@H]23)[C@H]2[C@]1(OC(C)=O)[C@]2(C)CO	18.67	-9.19	2.92	11.05	-4.72	-11.83
C/C=C/c1cc2c(c(=O)o1)C(=O)[C@@H](O)[C@H](C)O2	-0.66	-9.6	14.21	-6.98	1.1	-12.06
